Inconclusive results are not listed. Unmarked numbers belong to inactive results. The call rests on the fitted dose curve; in most records, active means well fitted activation curve with a large enough effect; inconclusive means small, poorly fitted or top-dose-only effect; inactive means flat fitted curve, though single readings scatter.

The source of these data is PubChem BioAssay AID720517 (National Center for Advancing Translational Sciences (NCATS), 2013).

This assay is described as follows: qHTS for Inhibitors of Cell Surface uPA Generation: FP59 Counterscreen for Cherry-picked Compounds. Further: 0% is about no effect. To be noted: FP59 anthrax toxin cytotoxicity counterscreen, cells; series mostly up to 115 µM; activity (protection from FP59): at the top concentration.
As to `O=C(CN1C(=O)CSCC1=O)NCc1ccc(F)cc1`, the “activity (protection from FP59)” value was -1.32%.

In the case of `CCN(CC)C(=O)Cn1cc(/C=C(\C#N)C(=O)NC2CC2)c2ccccc21`, the “activity (protection from FP59)” value is -1.32%.

With `CNC(=O)[C@@H]1CCC(=O)N1`, the “activity (protection from FP59)” value is -1.3%.

For `COc1ccc(CN2CCNC(=O)C2CC(=O)NCC2CCOCC2)cc1C` (stereo not given), the “activity (protection from FP59)” value is -1.4%.

Take `CCOc1cc(S(=O)(=O)NC2CC(C)(C)NC(C)(C)C2)ccc1Cl`: the “activity (protection from FP59)” value is 0.125%.

As for `COc1ccc(OC)c(S(=O)(=O)N2CCN(Cc3ccccc3)CC2)c1`, the “activity (protection from FP59)” value is -1.16%.

In the case of `Cc1cc(OC(C)C(=O)NCc2ccccn2)c2c(C)cc(=O)oc2c1` (stereo not given), the “activity (protection from FP59)” value is -1.49%.

For `COCc1c(C(=O)Nc2nc(C)cs2)oc2ccccc12`, the “activity (protection from FP59)” value was -1.52%.

Regarding `CC1CCCN(C(=O)c2ccc(-c3ccccc3Cl)o2)C1` (stereo not given), the “activity (protection from FP59)” value was -1.48%.

With `CCOC(=O)C1=CC[C@@H](c2cc3ccc(OC)cc3n2C)N(S(=O)(=O)c2ccc(C)cc2)[C@H]1C(=O)OCC`, the “activity (protection from FP59)” value was -1.37%.

As for `Cc1cc(C)nc(NC(=O)CSc2nccc(C)n2)n1`, the “activity (protection from FP59)” value is -1.55%.

For `COc1cc(OC)cc(C(=O)NC(C(=O)Nc2ccc3c(c2)CCC3)C(C)C)c1` (stereo not given), the “activity (protection from FP59)” value is 4.67%.

On to `Cc1ccc(S(=O)(=O)NCC(=O)N/N=C/c2ccc(Cl)cc2)cc1`, for which the “activity (protection from FP59)” value is -0.814%.

Regarding `O=C1NC(CCc2ccccc2)C(=O)N1Cc1ccccc1Cl` (stereo not given), the “activity (protection from FP59)” value is 0.227%.

In the case of `Cc1cc(C)cc(S(=O)(=O)c2cn(C)c3cc(N4CCN(C)CC4)c(F)cc3c2=O)c1`, the “activity (protection from FP59)” value was -1.55%.

Regarding `CCCCCOC(=O)Nc1nnc(CCCCC)s1`, the “activity (protection from FP59)” value is -0.0737%.

On to `COCCNC(=S)N(CCc1c(C)[nH]c2ccccc12)Cc1ccco1`, for which the “activity (protection from FP59)” value was -1.09%.

Regarding `CN1CCN(c2ccc(S(=O)(=O)N3CCOCC3)cc2NC(=O)CSCc2ccccc2)CC1`, the “activity (protection from FP59)” value was 1.22%.

With `CCOc1ccc(NS(=O)(=O)c2coc(C(N)=O)c2)cc1`, the “activity (protection from FP59)” value was -1.2%.

As to `Cc1ccc(S(=O)(=O)NNC(=O)c2ccc(F)cc2)cc1`, the “activity (protection from FP59)” value was -1.31%.

Turning to `COC(=O)c1ccc(CN2CCCC(CNC(=O)Cc3ccc(OC)cc3)C2)cc1` (stereo not given), the “activity (protection from FP59)” value was -1.35%.

With `COc1ccc(CNCCC2(C(C)C)CCOC(C)(C)C2)cc1` (stereo not given), the “activity (protection from FP59)” value is -1.52%.

With `Cc1cccc(C(=O)NCC(=O)OCC(=O)NC2CCCCCCC2)c1`, the “activity (protection from FP59)” value was -1.42%.

Consider `O=C(Nc1cccc(C2=NCCN2)c1)Nc1cccc(C2=NCCN2)c1`, for which the “activity (protection from FP59)” value is -1.55%.

Turning to `CC(=O)Nc1nc2ccccc2[nH]1`, the “activity (protection from FP59)” value is -1.4%.

Turning to `COc1ccccc1-c1ccc(SCC(=O)NCCc2ccccc2)nn1`, the “activity (protection from FP59)” value is -1.22%.

Take `Cc1ccc(S(=O)(=O)N2CCN(C(=O)c3n[nH]c(=O)c4ccccc34)CC2)cc1`: the “activity (protection from FP59)” value is -1.23%.

Turning to `O=C(O)c1cc(N=Nc2c(O)[nH]c3ccc([N+](=O)[O-])cc23)ccc1Cl`, the “activity (protection from FP59)” value is -1.37%.

For `O=C(NCc1ccc(F)cc1)c1cc(S(=O)(=O)N2CCCCC2)ccc1N1CCOCC1`, the “activity (protection from FP59)” value is -1.3%.

Turning to `CC(C)(C)S(=O)(=O)N1C[C@H]2CC/C=C\C/C(c3ccccc3)=C\2[C@@H]1CCO`, the “activity (protection from FP59)” value is 0.45%.

Consider `CC(=O)Nc1c2c(nn1-c1cccc(C)c1)CSC2`, for which the “activity (protection from FP59)” value is -1.26%.

Take `CCC(NC(=O)Cc1c(C)c2c(cc(C)c3c(C)c(C)oc32)oc1=O)C(=O)O` (stereo not given): the “activity (protection from FP59)” value is -1.44%.

`COc1cc(C(=O)N/N=C(\Cc2ncc[nH]2)c2ccccc2)cc(OC)c1OC`: the “activity (protection from FP59)” value is -0.278%.

As to `O=C(c1ccccn1)C1CCCN(Cc2cn[nH]c2-c2cc3ccccc3o2)C1` (stereo not given), the “activity (protection from FP59)” value is -1.18%.

As to `Cc1ccc2nc(-c3ccncc3)cc(C(=O)NCCc3ccc(F)cc3)c2c1`, the “activity (protection from FP59)” value was -1.48%.

In the case of `CCNC(=S)NNC(=O)C(c1ccccc1)c1ccccc1`, the “activity (protection from FP59)” value was -1.4%.

On to `COc1ccccc1NC(=O)Cn1ncc2c1-c1ccccc1OC2`, for which the “activity (protection from FP59)” value is -1.3%.

Consider `COC(=O)[C@@]1(Cc2ccc(F)cc2)[C@H]2c3cc(C(=O)N(C)C)n(Cc4c(CO)[nH]cc(C)c4=O)c3C[C@H]2CN1C(=O)c1ccccc1`, for which the “activity (protection from FP59)” value was -1.32%.

As for `COc1ccccc1NS(=O)(=O)c1cc(NC(=O)CCc2nc3ccccc3c(=O)[nH]2)ccc1C`, the “activity (protection from FP59)” value was -1.09%.

`CC(=O)c1ccc(N2CCN(C(=S)NCc3ccco3)CC2)cc1`: the “activity (protection from FP59)” value is -1.24%.
